From PMC13494018
Unmarked numbers belong to inactive results. The rule behind the calls is not given here.

B1: d1r12_design_ppi_474_dldesign_0_cycle0_af2pred (protein)
chain: KEELKKEIKKLAKKAKEHAEEAKRTAGDLGAMARHTTEAAAAAEKAQALAAKSGDEEAKKLAKEAKEAAAEATEHLVEAARAAA
B2: d2r6_design_ppi_95_dldesign_0_cycle1_af2pred (protein)
chain: AEAQAQAKAIVQQGYQDARALIDKYGLPVAAKVKVFNLVSAGAIIAEQGGTVEEVAAAVEAALAAAKAAAA
B3: d1r12_design_ppi_87_dldesign_0_cycle1_af2pred (protein)
chain: GAALEEAERLMEEAEAALAQAEATGDQRLLGAAMAAAERAVELATREASPEEAAEVERRAAELFARAAEVSQRIAAALLARAAAQA
B4: d2r7_design_ppi_31_dldesign_0_cycle1_af2pred (protein)
chain: AEAEALEAGAQVLSIVTATRAQTVAAFAQDPALGRQMYRQLQAAVRLAETTAKAYPAVAAELLAAAAAARAEAQAAL
B5: d1r12_design_ppi_352_dldesign_0_cycle1_af2pred (protein)
chain: SAARARYAALVAESAEVGAATYDAAAKAAEAAGDAATAAKYKEAAALYKAGADAAKAGDIAAAVAKINAAAALVAA
B6: d1r12_design_ppi_675_dldesign_0_cycle0_af2pred (protein)
chain: DEARRAGALAFAEQLRASFAATRAAAAALPRASAAAALAGIAASAKQLGAVVPEAAELAAEAAAAAAAVAA
B7: d2r7_design_ppi_474_dldesign_0_cycle1_af2pred (protein)
chain: MASLEAGYQQFLDSIAALPLDRADAQLAAQAARHRELAARYAAAAEAAADPAVAARLRARARDHEAAAAAVEAIRAEVTARAAARA
B8: d1r12_design_ppi_153_dldesign_0_cycle1_af2pred (protein)
chain: AAAHEAFVAEVTAVADAAADAASAAWLAGQTAGPEWRAVADRLVALAREALRAAADPARAPEARRAAAEAAALAAEAAALVAAA
B9: d2r6_design_ppi_356_dldesign_0_cycle0_af2pred (protein)
chain: SEEELEKTRASLEQLKGLAEWQAAQHPEQAPLYAEAARLAEEGMKATVEEARQLGAQASALLGRAVGAAAA
B10: d2r6_design_ppi_493_dldesign_0_cycle1_af2pred (protein)
chain: SATEAQVAAVKAKIDAATQAALNAHAARLTAAGIQAVIQTAYDASKAAGAEVKAGGDPEKAAAAAIKAVNDTAEAAAA
B11: d1r11_design_ppi_369_dldesign_0_cycle0_af2pred (protein)
chain: MQERLDAYNAEAGAALEAAAASTDGARRLALMRKAAGLGLAAAGYAAGPEAGEAAEKQAEARFAAADAALA
B12: d2r7_design_ppi_460_dldesign_0_cycle1_af2pred (protein)
chain: AAALAAARAAAAAAAAEAVARAAAEGPGLGLLMANEAARLLREAAAGDAAEVRAAAARLLAFAEQAIAAARANRAQAAAAR
B13: d2r6_design_ppi_165_dldesign_0_cycle0_af2pred (protein)
chain: MEVVEKVAELARKAAEAVERNLGEGFALAIQAADLAAEHEEVAEEAAEAAEEVLRKRAEEHPEHRERLLRLAEDFRSAVAHLLAQKA
B14: d1r11_design_ppi_982_dldesign_0_cycle1_af2pred (protein)
chain: AAAARAQAAQVVADSARAAAKEAEAKAKEAEAKDPAYGKELKANAEKLKAAAEAAEADPAALPEAVKTLIEQTSNMRALEAKLAA
B15: d2r6_design_ppi_32_dldesign_0_cycle1_af2pred (protein)
chain: MKEELKKALKNAEDAAATAKQVAASDPEAKAKVEELEKEARKLAKEGLEGTEEKAEEALKRVGELTREILRIASQQFAKQQA
B16: d2r3_design_ppi_395_dldesign_0_cycle1_af2pred (protein)
chain: SREALRQAGQLAVQAQTLANRGLALLLADPAAAPEAQALLDQAAALGEQAPVAAPVAETGRAQFAALAARL
B17: d2r6_design_ppi_333_dldesign_0_cycle0_af2pred (protein)
chain: MEEEGKKKAEEALKKAEESLKLAKSGKKLKEAEKKFAEALSLMEEAKPYLNKNPEVNKKLSKKLGEAAKALIAAKA
B18: d1r12_design_ppi_352_dldesign_0_cycle0_af2pred (protein)
chain: SRARANYAQLVAESAEGGAKAAEAKAKAAKAAGDEATAKKYEEAAELYREGAALAKAGDIAGAVAKINEAAALLAA
B19: d1r11_design_ppi_627_dldesign_0_cycle1_af2pred (protein)
chain: AEEVAARAAELTRTVHHGSPEEATAAARELTALVAAASPEAAAAGRRAIAETNKALLAETAAARAAAAAAAAAAAAAAAAAAA
B20: d1r12_design_ppi_293_dldesign_0_cycle1_af2pred (protein)
chain: AAAAEAARKAALAAAADAHAAGAQAALRAARQAAERGDPEAARTFMDLALTSAQQARDLYDEAGFPEKGKAVYEATRAAVAEVEALL
B21: d1r11_design_ppi_712_dldesign_0_cycle0_af2pred (protein)
chain: MTPEEKAARLAAAADAYIKMAKAALAAGKLEEAKEFAEAALKAAKEAEKLDPELGAKKAAEAKAVKAEIDAA
B22: d1r12_design_ppi_408_dldesign_0_cycle0_af2pred (protein)
chain: SLELAEAAHAAGRAAAADPARAAEAGALLKDMIAYALAASAAYREAEALRAAGGDQAAIDAAEAEAKAYEAKSKEKAAELKALAAAAA
B23: d1r11_design_ppi_712_dldesign_0_cycle1_af2pred (protein)
chain: MTPAQQAAQLANQANSYITMAKAALAAGDLETAKEFAELAIEYATQAQKLDPALGTAVKAEAEAVLAQVNAA
B24: d2r2_design_ppi_470_dldesign_0_cycle1_af2pred (protein)
chain: AAARARAYVALWQAANRAFAAAFATGSDAALAAARAAAAAAGAVLPGGRDAFLATVDSQAAALRAARAAAAAAAAA
B25: d2r6_design_ppi_176_dldesign_0_cycle1_af2pred (protein)
chain: ALREEVEKKMGEVLDLLKELQEKKKKGELTPEQIELMQQSMRELAKAAGYLASGDKVEEAKKEAEKALELAKKALEE
B26: d2r7_design_ppi_218_dldesign_0_cycle0_af2pred (protein)
chain: SAAEAEAKRYINHAETTLATAKQLAERSTPEQAARYYRAAGEIAWKDYEKAGEALSPEEGEKMRKKGKEVKEELEKKAKELEEK
B27: d2r6_design_ppi_69_dldesign_0_cycle1_af2pred (protein)
chain: GLEAAQAEASRLWRQLTPEGRAAAARAVNARVAGDTAAAAAILAAAKAADPAQGALAEAAAEALLRAIDLANAQAAAEAAARAAAA
B28: d2r2_design_ppi_370_dldesign_0_cycle1_af2pred (protein)
chain: RVISPAEIVELHTAANAALREALEGDPEAGLARLRAVADRAAALSPALGAALRAEAEGARAALAAAAAAAAA
B29: d2r6_design_ppi_231_dldesign_0_cycle1_af2pred (protein)
chain: AAAAEAAAAADERIATGAAAVAAMARVGARRGVEAARRLGERMLEAVTRAMAAEDPAAGARAREVGTAVFEAEIAAAAAAAAA
B30: d1r12_design_ppi_387_dldesign_0_cycle1_af2pred (protein)
chain: MEAARAAFERRKAALEADRAEAEALLADPATAAEGRALLAALAVRAKAYGKLFAAHDPELGAELTALGEEAAALA
B31: d1r11_design_ppi_865_dldesign_0_cycle0_af2pred (protein)
chain: DAELKAQAAKIAKEAIEKAKKAKDKNEVWRYASQGLAQLTRIAAAGSPEVKAFAAEQAKKLTEEAEKIVAAL
B32: d2r6_design_ppi_69_dldesign_0_cycle0_af2pred (protein)
chain: ALEELRRRASELWRALSPEARQAAARAVNARVAGDEAAAEAILAEQEARDPEQGALARAAADAALAAIDLANAQAAAAARAAAAAA
B33: d2r2_design_ppi_429_dldesign_0_cycle1_af2pred (protein)
chain: AAAEALRRALGAVLVAAHEAANRAAAERGLAAAEEVLAAGRAAGHALAARHPGAALARRAVDSQVAASAHVARHIAARAAALR
B34: d1r12_design_ppi_102_dldesign_0_cycle0_af2pred (protein)
chain: AAAEAAARLAEAEALLAKAKEHAKKAKEAAKAGDLAAANQHATAASAAALAIKELGAPADIQAAADAAVAEAMDAVVAAAKAR
B35: d2r4_design_ppi_198_dldesign_0_cycle1_af2pred (protein)
chain: AASAAMRAFTAAYGAANAAVARLYAADPAAGAAAARALQAALDEALALGAATGVAGIEEGAAALAAAAAALAAEAAALAAA
B36: d1r12_design_ppi_408_dldesign_0_cycle1_af2pred (protein)
chain: MEALAQAGHAANQAAAADPAQAPRAAALLREMIAHARAASAAWLEAQALEAAGGDPAAVAAARAAAAEHQAKAEALAAELKALAEAAA
B37: d1r11_design_ppi_460_dldesign_0_cycle1_af2pred (protein)
chain: AAEEALKRAEELAKEVIELAEKVPEAAALGKKVREALEAARHGAESLMRAAARSTPEAAAVMNESAIAMNEAAIKLAEELRKEIEKIA
B38: d1r12_design_ppi_822_dldesign_0_cycle1_af2pred (protein)
chain: AAAARAAEAAALAAAVTAAAAAVAAAVAAGTPDEGRAAARAFGRAALGAAARLPEVAPAVDAAADVVSDAYVAAVAAR

molecular target: CD276, Q5ZPR3
Sequence (Q5ZPR3 whole entry): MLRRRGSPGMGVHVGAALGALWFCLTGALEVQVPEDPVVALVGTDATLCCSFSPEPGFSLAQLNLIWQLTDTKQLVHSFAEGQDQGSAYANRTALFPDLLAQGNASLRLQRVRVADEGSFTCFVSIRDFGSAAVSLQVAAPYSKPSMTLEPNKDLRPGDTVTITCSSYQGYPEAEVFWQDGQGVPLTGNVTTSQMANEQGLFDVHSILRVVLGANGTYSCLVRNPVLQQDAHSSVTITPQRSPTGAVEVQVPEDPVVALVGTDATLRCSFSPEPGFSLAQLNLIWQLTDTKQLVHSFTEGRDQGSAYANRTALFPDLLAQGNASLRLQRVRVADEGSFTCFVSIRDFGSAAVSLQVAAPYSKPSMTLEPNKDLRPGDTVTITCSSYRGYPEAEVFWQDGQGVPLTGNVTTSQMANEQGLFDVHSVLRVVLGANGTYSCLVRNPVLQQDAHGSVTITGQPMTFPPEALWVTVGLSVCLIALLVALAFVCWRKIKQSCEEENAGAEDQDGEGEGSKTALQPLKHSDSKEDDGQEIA

| Binder | binding in a display sort |
| --- | --- |
| B1 | not found |
| B2 | not found |
| B3 | not found |
| B4 | not found |
| B5 | not found |
| B6 | not found |
| B7 | not found |
| B8 | not found |
| B9 | not found |
| B10 | not found |
| B11 | not found |
| B12 | not found |
| B13 | not found |
| B14 | not found |
| B15 | not found |
| B16 | not found |
| B17 | not found |
| B18 | not found |
| B19 | not found |

| Binder | binding in a display sort |
| --- | --- |
| B20 | not found |
| B21 | not found |
| B22 | not found |
| B23 | not found |
| B24 | not found |
| B25 | not found |
| B26 | not found |
| B27 | not found |
| B28 | not found |
| B29 | not found |
| B30 | not found |
| B31 | not found |
| B32 | not found |
| B33 | not found |
| B34 | not found |
| B35 | not found |
| B36 | not found |
| B37 | not found |
| B38 | not found |
